Results on seven compounds are retold here after PubChem BioAssay.

Assay [1] can be described thus: compounds altering viability of human ES cells (AID 493140; call rule not given here;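 also: cells exposed to compounds for four days before counting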). Particulars: human embryonic stem cell survival screen; stronger effect = higher value.
Assay [2] is described as follows: P. berghei load reduction in hepatocytes – cell-based, HepG2, luciferase luminescence, HepG2 viability, primary screen (AID 624349; in the data active = parasite load remaining mostly below about 12%, no sharp cut-off; inactive = mostly above about 10%;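 also: 100% = mean of DMSO negative control wells on the same plate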). As to conditions: P. berghei liver stage in HepG2, luciferase luminescence, concentration not given here; parasite load remaining: stronger effect = lower value; viability: measured here: HepG2 viability without parasites.
Assay [3] is described as follows: Wnt pathway potentiators raising nuclear beta-catenin – imaging, WNT3A-conditioned medium, mouse C2C12, NPC library, primary screen (AID 1117326; in the data active = nuclear beta-catenin stimulation mostly above about 4.2%, no sharp cut-off; inactive = mostly below about 10%). As to conditions: stronger effect = higher value.
Assay [4] is described as follows: stimulators of insulin release from INS-1E, primary screen, cell-based, 5 mM glucose, NPC library (AID 1117329;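 active = compound raises insulin release from rat beta cells at 5 mM glucose, no numeric limit stated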). Particulars: rat INS-1E insulin secretion, at 10 µM, stronger effect = higher value.
Assay [5] is described as follows: growth inhibition of GSK3B-pretreated HCT116 cells – cell-based, CellTiter-Glo, 0.2 to 20 µM (AID 1117336;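 active = compounds lowering colon cancer cell viability after pretreatment blocking the GSK3B kinase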). Particulars: HCT116 viability after GSK3B inhibitor, at 20 µM, stronger effect = higher value. Background: In ATP-based viability assays light output follows the ATP content of the culture.
Assay [6] can be described thus: inhibition of endothelial tube formation, primary screen, imaging, VEGF stimulated, CD31 staining, tube area, NPC library (AID 1117340;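 active = compound that reduces growth-factor-driven endothelial tube area in a mixed cell culture, no cutoff stated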). Particulars: VEGF-stimulated ADSC/ECFC co-culture, at 10 µM, stronger effect = higher value.
Assay [7] can be described thus: GLP1 release stimulators, primary, NCI-H716, NPC library (AID 1117341). Particulars: NCI-H716 cells, at 10 µM, stronger effect = higher value.
Assay [8] in a line: HCT116 colon cancer cell growth inhibition, primary screen, CellTiter-Glo luminescence, NPC library (AID 1117342;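 active = compounds that lower survival of HCT116 colon cancer cells in the luminescence readout, no numeric limit stated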). Particulars: at 20 µM (top of the series).
A short description of assay [9]: reduced SW480 viability measured with CellTiter-Glo, NPC library, primary (AID 1117343;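 active = compounds that lower viability of the colon cancer cells in the luminescence readout, with no numeric limit stated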). As to conditions: CellTiter-Glo luminescence; at 20 µM (top of the series).
A short description of assay [10]: NPC library primary testing for decreased DLD-1 cell viability via CellTiter-Glo (AID 1117346;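 active = compounds that lower survival of DLD-1 colon cancer cells in the luminescence readout, no cutoff given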). Particulars: DLD-1 viability, CellTiter-Glo luminescence; at 20 µM (top of the series).
Assay [11] in a line: viability loss with induced miR-34 in A549 – imaging, A549 dox-inducible miR-34, nuclei and caspase counts, primary screen (AID 1347080;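 active = compounds whose cell count with miR-34 switched on is under 0.7 times the count with it off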). Particulars: A549 miR-34 inducible, Hoechst nuclei count, 48 h.
A short description of assay [12]: MELAS cybrid and Rieske KO viability enhancers – cell-based, MELAS cybrids, Rieske KO mouse fibroblasts, CellTiter-Glo, primary screen (AID 1508586;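 active = mean z-score across replicates of 1.96 or higher in either the MELAS or the Rieske mutant cell line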;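 also: z relative to plate mean and SD of compound and empty wells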). Particulars: low glucose.
Assay [13] has as its target NAD(+) hydrolase SARM1 (Homo sapiens) (UniProt Q6SZW1). The assay is described as follows: blocking NAD cleavage by SARM1 SAM-TIR – cell lysate, NAD-Glo luminescence (AID 1508614;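 active = compound whose remaining NAD level is above about 45 nM, limit read from the data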;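 also: higher remaining NAD means stronger inhibition of SARM1 NADase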). As to conditions: SAM-TIR HEK293T lysate NADase, at 1 µM, stronger effect = higher value.
Assay [14] can be described thus: galactose survival enhancers in mitochondrial complex I cybrids – cell-based, galactose medium, ATP luminescence, primary screen (AID 1645843;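 active = z-score of at least 1.8 in each of two replicates, scored against plate mean and spread of sample wells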;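 also: positive z means more ATP and so rescue of galactose-driven cybrid death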). Particulars: complex I mutant cybrid cells, 72 h, stronger effect = higher value.
Setting [15] is: measured here: relative caspase fold change +Dox/-Dox.
Setting [16] is: measured here: total cells with miR-34 induction, stronger effect = lower value.
Setting [17] is: measured here: total cells without miR-34 induction.
The mark [18] stands for this setting: MELAS cybrid survival, CellTiter-Glo 48 h, stronger effect = higher value.
Where [19] appears, read: Rieske KO mouse fibroblast survival, CellTiter-Glo 72 h.

Several values for one entry are separate records, joined by “and”; a condition that tells them apart may be missing. Identical values can stand only once. Activity calls are given as the source filed them.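 The calls were made as follows, unless noted: active = compound raises GLP1 secretion from the human gut endocrine cells, with no numeric limit stated; inactive = the rest.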

The viability is a per cent measure of how many cells are alive, often set against a control.

Chain of NAD(+) hydrolase SARM1 (Homo sapiens) (Q6SZW1 whole entry, looked up): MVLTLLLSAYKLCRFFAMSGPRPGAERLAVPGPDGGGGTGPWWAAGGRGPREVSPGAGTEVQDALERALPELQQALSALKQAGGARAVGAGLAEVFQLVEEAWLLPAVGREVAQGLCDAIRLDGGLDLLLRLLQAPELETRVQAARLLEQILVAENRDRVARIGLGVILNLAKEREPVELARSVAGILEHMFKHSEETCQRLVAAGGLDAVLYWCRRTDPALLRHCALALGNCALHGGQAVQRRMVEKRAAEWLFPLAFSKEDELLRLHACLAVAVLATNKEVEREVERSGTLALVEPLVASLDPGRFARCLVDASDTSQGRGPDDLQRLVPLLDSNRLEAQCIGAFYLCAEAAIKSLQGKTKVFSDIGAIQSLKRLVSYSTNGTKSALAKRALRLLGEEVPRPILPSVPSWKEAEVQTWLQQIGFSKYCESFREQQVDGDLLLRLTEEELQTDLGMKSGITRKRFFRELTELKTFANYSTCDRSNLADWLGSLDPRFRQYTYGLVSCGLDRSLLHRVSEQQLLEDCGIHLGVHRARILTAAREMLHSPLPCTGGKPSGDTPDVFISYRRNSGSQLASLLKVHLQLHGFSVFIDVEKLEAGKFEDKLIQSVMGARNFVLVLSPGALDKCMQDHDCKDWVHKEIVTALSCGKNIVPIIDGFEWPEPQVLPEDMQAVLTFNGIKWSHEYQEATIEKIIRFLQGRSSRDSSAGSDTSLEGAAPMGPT

`O=S(=O)(O)c1cc(O)ccc1O`: the survival in [1] is 4.5 (inactive). For the same compound, the parasite load remaining in [2] was 113% (inactive). The compound further showed a viability in assay [2] of 69.3%. Moreover, the nuclear beta-catenin stimulation in assay [3] (at 10 µM) is 0.1% (inactive); in [3] (stimulation, at 2 µM), 2.5%. Moreover, the insulin secretion stimulation in assay [4] is 3.2% (inactive). Besides, the viability decrease in [5] is -0.4% (inactive). The tube area decrease in [6] was 3% (inactive). In [7], the GLP1 secretion stimulation is -3% (inactive). In addition, the inhibition of viability in assay [8] was 2.4% (inactive). Moreover, the viability decrease (inhibition) in assay [9] is 19.4% (inactive); in assay [10] it was 10.6% (inactive). Also, the fold change in [11] (stronger effect = lower value) is 0.958 (inactive) and 1.35 (inactive); in assay [11] (setting [15]) it was 0.623 and 0.929. The cell count in assay [11] (setting [16]) was 8960 and 8580; in assay [11] (setting [17]), 9360 and 6370. The z-score is -0.259 (inactive) and 0.566 (inactive) in [12] (setting [18]); -0.197 and 0.515 in assay [12] (setting [19]).

Take `CCOP(=S)(OCC)SCSc1ccc(Cl)cc1`: the nuclear beta-catenin stimulation was 1.3% (inactive) in assay [3] (at 10 µM) and -1.3% in assay [3] (stimulation, at 2 µM). In addition, in [4], the insulin secretion stimulation was -1.15% (inactive). In addition, in assay [7], the GLP1 secretion stimulation was -0.9% (inactive).

Turning to `NCc1cccnc1`, the nuclear beta-catenin stimulation in assay [3] (at 10 µM) is 0.8% (inactive); in [3] (stimulation, at 2 µM) it was 1.2%. Further, the insulin secretion stimulation in [4] was -1.3% (inactive). Further, the viability decrease in assay [5] is 16.9% (inactive). The tube area decrease in [6] was -11.1% (inactive). Also, the GLP1 secretion stimulation in assay [7] was 0% (inactive). Besides, in [8], the inhibition of viability is -22.4% (active). The values for the viability decrease (inhibition) in assay [9] and in assay [10] were 1.8% (inactive) and -13.1% (inactive), respectively. For the same compound, the fold change in [11] (stronger effect = lower value) is 0.867 (inactive); in assay [11] (setting [15]), 0.915. In addition, the cell count worked out at 7820 in assay [11] (setting [16]) and 9010 in [11] (setting [17]). In addition, the remaining NAD in [13] is 10 nM (inactive).

For `CCC(C(N)=O)N1CCCC1=O` (centres undefined), the nuclear beta-catenin stimulation in assay [3] (at 10 µM) was -0.1% (inactive); in [3] (stimulation, at 2 µM), -0.2%. The insulin secretion stimulation in assay [4] is 1.4% (inactive). In addition, in [5], the viability decrease was -0.8% (inactive). The tube area decrease in assay [6] is -18.3% (inactive). The GLP1 secretion stimulation in assay [7] is 0.6% (inactive). Also, the inhibition of viability in assay [8] was -4.9% (inactive). For the same compound, the viability decrease (inhibition) is -0.6% (inactive) in assay [9] and -1.1% (inactive) in [10]. Moreover, the fold change in [11] (stronger effect = lower value) was 0.925 (inactive) and 0.884 (inactive); in assay [11] (setting [15]) it was 1.53 and 10.7. For the same compound, the cell count in [11] (setting [16]) was 9780 and 8770; in [11] (setting [17]), 10600 and 9920. For the same compound, the z-score in assay [12] (setting [18]) is 2 (active); in assay [12] (setting [19]) it was 0.478; in assay [14] it was 0.645 (inactive).

Consider `NCCC[C@H](N)C(=O)O`, for which the nuclear beta-catenin stimulation in assay [3] (at 10 µM) is 1.2% (inactive); in [3] (stimulation, at 2 µM), 1.6%. Also, the insulin secretion stimulation in assay [4] was -2.2% (inactive). The viability decrease in assay [5] is -5.15% (inactive). Also, the tube area decrease in assay [6] was -2.1% (inactive). For the same compound, the GLP1 secretion stimulation in [7] is 1.4% (inactive). The inhibition of viability in assay [8] is -35.4% (inactive). In addition, the viability decrease (inhibition) in assay [9] was 98.1% (active); in assay [10], 0.35% (inactive). For the same compound, the remaining NAD in [13] is 10 nM (inactive).

Turning to `O=[N+]([O-])C(Br)(CO)CO`, the nuclear beta-catenin stimulation in assay [3] (at 10 µM) is 44.8% (active); in [3] (stimulation, at 2 µM) it was 0%. In addition, the insulin secretion stimulation in [4] was 20.2% (active). Further, the viability decrease in [5] is -19.2% (inactive). Further, the tube area decrease in assay [6] is 106% (active). The GLP1 secretion stimulation in [7] was -0.1% (inactive). Further, in [8], the inhibition of viability is 2.9% (inactive). The viability decrease (inhibition) in [9] was 88.9% (active); in assay [10], 52.2% (active). Also, the remaining NAD in [13] was 51 nM (active).

Turning to `C[C@]12CC[C@@H]3c4ccc(OC(=O)N(CCCl)CCCl)cc4CC[C@H]3[C@@H]1CC[C@@H]2O`, the nuclear beta-catenin stimulation in assay [3] (at 10 µM) was -1.2% (inactive); in [3] (stimulation, at 2 µM), 0.4%. Besides, the insulin secretion stimulation in assay [4] was -0.9% (inactive). For the same compound, in [5], the viability decrease is 18.1% (inactive). The tube area decrease in [6] was 2.8% (inactive). For the same compound, the GLP1 secretion stimulation in assay [7] was 2.6% (inactive). The inhibition of viability in assay [8] is -23.1% (inactive). Further, the viability decrease (inhibition) is 56.7% (active) in assay [9] and 23.4% (inactive) in assay [10]. Further, the z-score in assay [12] (setting [18]) was -1.9 (inactive); in assay [12] (setting [19]), 0.249. Besides, the remaining NAD in assay [13] is 10 nM (inactive).
